Only some compounds are listed: those with a hit (about 3.5% of all), similar ones and a draw of the others.
FBW7 activator: human FBW7 E3 ligase activation, primary screen. AlphaScreen FBW7–phospho-cyclin E peptide binding, activator screen. normalized activity (activation), % at 26.1 µM. AID 1259310. actives 0.13% (n = 650,000). Q969H0; in the data active means normalized activity above about 1.9%;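 further: purified mutant Fbw7 with reduced substrate affinity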
GPR151 ag: activators of human GPR151 | actives 1% (n = 650,000) | Q8TDV0 | activation, % at 11.2 µM | PathHunter beta-arrestin GPR151 cells, luminescence; in the data active means activation above about 4.9%;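 further: 0% = median of compound wells and 100% = cells with positive control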
TEAD-YAP inh: TEAD-YAP interaction inhibition | HEK-TIYL cells, TEAD-Gal4/YAP UAS-luciferase luminescence | inhibition, % at 9.12 µM | actives 1.4% (n = 640,000) | AID 1259422; in the data active means inhibition above about 32%;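 further: 0% = median of test compound wells and 100% = reference inhibitor wells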
MITF primary: blocks human microphthalmia-associated transcription factor; AlphaScreen MITF homodimerization, bead proximity signal; actives 0.91% (n = 650,000); inhibition, % at 2.6 µM; O75030; in the data active means inhibition above about 50%;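 further: 0% = vehicle wells with protein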
Target sequence (O75030 whole entry, looked up): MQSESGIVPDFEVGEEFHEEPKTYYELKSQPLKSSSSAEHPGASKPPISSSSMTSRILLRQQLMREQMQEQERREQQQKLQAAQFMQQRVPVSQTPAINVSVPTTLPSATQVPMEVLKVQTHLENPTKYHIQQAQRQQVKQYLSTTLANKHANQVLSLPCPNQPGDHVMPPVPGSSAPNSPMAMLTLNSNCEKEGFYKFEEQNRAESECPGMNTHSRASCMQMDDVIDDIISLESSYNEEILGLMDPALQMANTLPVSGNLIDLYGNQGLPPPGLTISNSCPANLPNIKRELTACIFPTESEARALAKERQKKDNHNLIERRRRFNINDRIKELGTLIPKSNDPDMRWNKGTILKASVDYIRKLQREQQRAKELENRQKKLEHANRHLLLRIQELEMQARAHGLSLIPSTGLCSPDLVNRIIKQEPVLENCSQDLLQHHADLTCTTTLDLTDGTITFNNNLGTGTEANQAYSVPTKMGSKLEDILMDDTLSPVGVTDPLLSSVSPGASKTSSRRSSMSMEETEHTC
* hit, by the source's call.

What do the screens show for `CCOC(=O)c1c(NC(=O)c2nc(S(C)(=O)=O)ncc2Cl)sc(C)c1C`?
FBW7 activator: 1; GPR151 ag: -3; TEAD-YAP inh: 8; MITF primary: -1

What do the screens show for `COc1cc(Nc2nc(-c3ccc(C)cc3)cs2)c(OC)cc1Cl`?
FBW7 activator: 0; GPR151 ag: 2; TEAD-YAP inh: 5; MITF primary: 10

What do the screens show for `CCCOC(=O)c1cccc(NC(=O)COc2ccc(C)cc2Br)c1`?
FBW7 activator: 1; GPR151 ag: -1; TEAD-YAP inh: 92*; MITF primary: -5

What do the screens show for `CC1=C(C(=O)OCC(C)C)C(c2ccccc2F)C2=C(CC(c3cccs3)CC2=O)N1` (configuration not stated)?
FBW7 activator: 0; GPR151 ag: -2; TEAD-YAP inh: 33*; MITF primary: 4

What do the screens show for `Cc1nc(/N=C(\N)Nc2ccccc2)[nH]c(=O)c1C`?
FBW7 activator: 2.2*; GPR151 ag: 0; TEAD-YAP inh: 7; MITF primary: 12

What do the screens show for `COc1cc(NC(=O)c2cccc(-c3ccc(N4CCOCC4)nc3)n2)cc(OC)c1OC`?
FBW7 activator: 0; GPR151 ag: 2; TEAD-YAP inh: 34*; MITF primary: 18

What do the screens show for `CC[n+]1c(/C=C2\Sc3cc(C)ccc3N2CCO)ccc2ccccc21`?
FBW7 activator: 0; GPR151 ag: 1; TEAD-YAP inh: 64*; MITF primary: 25

How did CCC(C)n1c(SCc2ccccc2C)nc2ccsc2c1=O (configuration not stated) do in these assays?
FBW7 activator: 0; GPR151 ag: 1; TEAD-YAP inh: 47*; MITF primary: -24

How did Cc1cc(S(=O)(=O)n2nnc3ccccc32)c(Cl)cc1Cl do in these assays?
FBW7 activator: 0; GPR151 ag: 1; TEAD-YAP inh: -4; MITF primary: -3

What do the screens show for `CCCCOC(=O)c1ccc(NC(=O)COc2cccc(C)c2)cc1`?
FBW7 activator: 0; GPR151 ag: 0; TEAD-YAP inh: -3; MITF primary: -3

Results for NS(=O)(=O)c1ccc(N/N=C/c2ccccc2Cl)c([N+](=O)[O-])c1 ?
FBW7 activator: 0; GPR151 ag: 0; TEAD-YAP inh: 6; MITF primary: 3

Results for CN1CCN(C(c2ccc(F)cc2)c2ccc3cccnc3c2O)CC1 (configuration not stated) ?
FBW7 activator: 0; GPR151 ag: 0; TEAD-YAP inh: 84*; MITF primary: 33

Results for CCC1=Nc2cc(C(=O)NCC(OC)OC)ccc2Sc2ccc(C)cc21 ?
FBW7 activator: 0; GPR151 ag: 0; TEAD-YAP inh: 60*; MITF primary: -4

What do the screens show for `CC(CN(C)C)CN1c2ccccc2Sc2ccccc21` (configuration not stated)?
FBW7 activator: 0; GPR151 ag: 1; TEAD-YAP inh: 8; MITF primary: 5

Results for CC(C)(C)c1ccc2c(c1)NC(=O)CO2 ?
FBW7 activator: 0; GPR151 ag: 0; TEAD-YAP inh: 35*; MITF primary: -14

Results for CCOc1ccccc1C1CC(=O)NC(SCC)=C1C#N (configuration not stated) ?
FBW7 activator: 0; GPR151 ag: 0; TEAD-YAP inh: 7; MITF primary: 12

Results for CCN1CCCC1CNCc1ccccc1Cl (configuration not stated) ?
FBW7 activator: 0; GPR151 ag: -1; TEAD-YAP inh: 5; MITF primary: 2

What do the screens show for `Cc1ccc(NS(=O)(=O)CCOc2ccccc2)cc1F`?
FBW7 activator: 1; GPR151 ag: -2; TEAD-YAP inh: 39*; MITF primary: 3

How did CCC(C)NC(=O)CSc1nc2cc3c(cc2cc1C#N)OCO3 (configuration not stated) do in these assays?
FBW7 activator: 0; GPR151 ag: -2; TEAD-YAP inh: 51*; MITF primary: 9

How did CC(O)C12c3ccccc3C(c3ccccc31)C1C(=O)N(c3ccccc3F)C(=O)C12 (configuration not stated) do in these assays?
FBW7 activator: 2.2*; GPR151 ag: -1; TEAD-YAP inh: 9; MITF primary: 4

What do the screens show for `Cc1oc(-c2ccc(Cl)cc2)nc1CSCC(=O)N1CCC2(CC1)OCCO2`?
FBW7 activator: 0; GPR151 ag: 0; TEAD-YAP inh: 38*; MITF primary: -9

What do the screens show for `CCCCCCCCCCCCCCCCCC(=O)OCC`?
GPR151 ag: 0; MITF primary: -13

What do the screens show for `CCN1C(C(=O)c2ccccc2)=C(NC(=O)c2ccc(Cl)cc2)c2ccccc2S1(=O)=O`?
FBW7 activator: 0; GPR151 ag: -1; TEAD-YAP inh: 8; MITF primary: 0

What do the screens show for `O=S(=O)(Cc1ccc(Cl)cc1)N1CCN(Cc2ccccc2)CC1`?
FBW7 activator: 1; GPR151 ag: 1; TEAD-YAP inh: -1; MITF primary: 0

Results for COc1ccc(C(=O)[C@@H]2[C@@H](c3cccc(Br)c3)C(C#N)(C#N)[C@H]3C=Cc4ccccc4N23)cc1 ?
FBW7 activator: 0; GPR151 ag: 2; TEAD-YAP inh: 64*; MITF primary: 6

What do the screens show for `COc1cccc(C2=NN3C(C2)c2cccc(OC)c2OC3c2cc(OC)c(OC)c(OC)c2)c1` (configuration not stated)?
FBW7 activator: 0; GPR151 ag: -1; TEAD-YAP inh: 32*; MITF primary: 3

Results for COc1cc(C)ccc1Oc1nnnn1-c1ccccc1 ?
FBW7 activator: 1; GPR151 ag: -2; TEAD-YAP inh: 5; MITF primary: -3

How did CN(C)S(=O)(=O)N1CCC2(CC1)NC(=O)N(Cc1ccccc1)C2=O do in these assays?
FBW7 activator: 0; GPR151 ag: -2; TEAD-YAP inh: 3; MITF primary: -4

Results for NC(=O)c1cc2cc(Br)ccc2oc1=Nc1cc(C(F)(F)F)ccc1Cl ?
FBW7 activator: 0; GPR151 ag: 0; TEAD-YAP inh: 5; MITF primary: 14

Results for O=S(=O)(Nc1ccc(Cc2ccncc2)cc1)c1ccc(Cl)cc1 ?
FBW7 activator: 0; GPR151 ag: 2; TEAD-YAP inh: 38*; MITF primary: 5

What do the screens show for `O=C(N/N=C/c1cccc(O)c1O)c1ccccn1`?
FBW7 activator: -1; GPR151 ag: -8; TEAD-YAP inh: -10; MITF primary: 81*

How did Cc1ccc(C(=O)N/C(=C/c2ccc(-c3ccc(Cl)cc3)o2)C(=O)NCc2ccccc2)cc1 do in these assays?
FBW7 activator: 0; GPR151 ag: -1; TEAD-YAP inh: -5; MITF primary: 3

How did Cc1noc(/C=C/c2cccs2)c1S(=O)(=O)N1CCCC(C(=O)N2CCCC2)C1 (configuration not stated) do in these assays?
FBW7 activator: 0; GPR151 ag: 0; TEAD-YAP inh: -6; MITF primary: -2

Results for CCOc1cc(/C=N/NC(=O)Cn2c(-c3nonc3N)nc3ccccc32)ccc1O ?
FBW7 activator: 0; GPR151 ag: 0; TEAD-YAP inh: 46*; MITF primary: 6

Source: PubChem BioAssay (The Scripps Research Institute Molecular Screening Center)
